Bioassay records as filed in PubChem.
This is a sample that favours compounds with a hit; in the whole collection about 21% have one here.
Shiga inhibitor: A qHTS for Small Molecule Inhibitors of Shiga Toxin; Vero cells, Shiga toxin protein synthesis inhibition reporter; hit rate 9.2% among 290,000; AID 2315, 2010; inhibition, % at 38.7 µM; in the data active = inhibition mostly above about 28%, no sharp cut-off; inactive = mostly below about 43%; note: 0% is about no effect
SARS PLpro yeast: qHTS of Yeast-based Assay for SARS-CoV PLP. S. cerevisiae expressing SARS-CoV PLpro, growth rescue. Potency, µM (doses to about 32.9 µM), without a hit: at the highest dose activity, positive = growth rescue, actives largely listed as activators. hit rate 0.19% among 330,000. AID 485353, 2010; calls by dose curve; note: potency is the fitted concentration of half-maximal effect; 0% is about no effect; nearly all actives have a fitted effect of over 55% in size
Pf growth 48h: Primary qHTS for delayed death inhibitors of the malarial parasite plastid, 48 hour incubation; P. falciparum luciferase growth in erythrocytes, 48 h; Potency, µM (top dose mostly 28.7 µM), inactives show at the highest dose activity change, negative = inhibition, actives largely listed as inhibitors; hit rate 5.9% among 310,000; AID 504832, 2011; note: potency is the fitted concentration of half-maximal effect; % is set by controls: 0 for no effect and ±100 for the full control effect
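Luciferase-expressing P. falciparum in infected erythrocytes (2% hematocrit, 0.1% parasitemia final) in RPMI 1640/0.5% Albumax were exposed to compound for 48 hours at 37 C, 5% CO2; growth read as luminescence.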
Pf growth 96h: Primary qHTS for delayed death inhibitors of the malarial parasite plastid, 96 hour incubation | hit rate 6.9% among 320,000 | Potency, µM (series often up to 28.7 µM), for inactives: at the highest dose activity change, negative = inhibition, usual class: inhibitors | P. falciparum luciferase reporter growth, 96 h; note: potency is the fitted concentration of half-maximal effect; % is set by controls: 0 for no effect and ±100 for the full control effect
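Readout is luminescence from an integrated firefly luciferase in P. falciparum. Red cells, 2% hematocrit and 0.05% parasitemia final, were cultured with compound through two parasite generations (96 hours) at 37 C, 5% CO2.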
CHX counter: Cycloheximide Counterscreen for Small Molecule Inhibitors of Shiga Toxin. hit rate 12% among 300,000. max response, %. AID 2314, 2010. cell reporter, cycloheximide protein synthesis inhibition counterscreen; in the data active = max response mostly above about 13%, no sharp cut-off; inactive = mostly below about 14%; note: read at 38.3 µM for the half of the compounds with a filed dose; 0% is about no effect
NS1 function inh: qHTS Assay for Inhibitors of Influenza NS1 Protein Function; Potency, µM (top dose mostly 46.1 µM), for inactives: top-dose activity, positive = more growth; hit rate 0.4% among 270,000; calls by dose curve; note: potency is the fitted concentration of half-maximal effect; actives are rising curves; nearly all actives have a fitted effect of over 50% in size
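Recovery from NS1-induced slow growth read by OD600 in budding yeast switched to galactose assay medium (pH 6.0, -URA) at 1:100 dilution. Compound 23 nl per well; the matching strain lacking NS1 serves as control.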
The depositor's hits bear a star; i = inactive; ? = inconclusive; / = not tested or not shown; [ ] = another dose, or the depositor's remark. Unless noted, calls come from the whole dose curve; as a rule, active = well fitted inhibition curve with a large enough effect; inconclusive = small, poorly fitted or top-dose-only effect, or another doubt; inactive = no such curve, though single readings can be large or run the other way.

SMILES	Shiga inhibitor	SARS PLpro yeast	Pf growth 48h	Pf growth 96h	CHX counter	NS1 function inh
Cc1c(Nc2nc3ccccc3nc2NS(=O)(=O)c2ccccc2)c(=O)n(-c2ccccc2)n1C	-3.2	17.5%	/	/	-0.3	6.0%
Cc1cc(C(=O)NC2CC(C)(C)Cc3c2cnn3-c2ccc(F)cc2)no1 (stereo not given)	36.7*	2.6%	?	36.3%	18.2	-14.0%
COCCNC(=O)C(=O)N/N=C(\C)CC(=O)Nc1ccc(Cl)cc1Cl	-2.9	0.5%	32.0%	-7.8%	-2.1	19.0%
CC(=O)N1N=C(c2ccc(Cl)cc2)OC1c1ccc(C(C)C)cc1 (stereo not given)	109.9*	-6.7%	0.0%	9.6%	30.4*	-43.0%
CCOC(=O)C1CCCN(C(=O)c2cc3c(=O)n(C)c4ccccc4c3n2C)C1 (stereo not given)	-12.3	4.8%	/	8.28µM*	-7.8	-18.9%
CCn1c(N)nc2c1c(=O)n(C)c(=O)n2C	-8.0	-0.7%	19.3%	216.5%	-3.2	-10.2%
CC(=O)N1c2ccc(S(=O)(=O)NCC3CCC(C(=O)NCc4ccccc4)CC3)cc2CC1C (stereo not given)	-2.8	5.6%	?	22.3%	9.3	-2.9%
CCOC(=O)CNC(=O)Nc1cc(C(C)(C)C)nn1-c1ccccc1	-4.2	0.9%	3.5%	32.4%	37.3*	-10.4%
COc1ccccc1CNC(=O)c1sccc1C	35.1	-1.1%	20.3%	11.0%	5.7	-1.9%
NC(=NCCCCCCN=C(N)/N=C(\N)Nc1ccc(Cl)cc1)/N=C(\N)Nc1ccc(Cl)cc1	-20.5	-37.0%	0.329µM*	?	-12.5	-124.7%
Cc1cc2c(c(=O)n1-c1ccccc1)C1O[C@](c3ccsc3)(Cc3ccccc31)O2	i	0.4%[6.58 µM]	?	1.69µM*	11.1	-14.4%
CC(=O)Nc1ccc(S(=O)(=O)Nc2nc3ccccc3nc2Sc2nncn2C)cc1	116.5*	4.6%	6.3%	/	25.7*	?
COc1ccc(CCN=C(N)NS(=O)(=O)c2cc(F)ccc2OC)cc1	-9.5	-1.2%	25.6%	10.8%	0.4	17.2%
C/C(CC(=O)Nc1cccc(C(F)(F)F)c1)=N\NC(=O)c1cnccn1	53.2*	-1.6%	-11.5%	-17.1%	26.4*	21.7%
O=C(NCC(=O)N1CCCC1)c1ccc(Br)cc1	82.6	-1.2%	19.7%	53.1%	9.9	5.9%
O=C(Nc1ccc(N2CCOCC2)cc1)NC1CCCCC1	67.4*	5.5%	?	31.6%	17.9*	-4.7%
Cc1ccc(CN2C(=O)CSC2c2ccc(F)cc2)cc1 (stereo not given)	-6.7	2.6%	-6.3%	43.4%	-1.2	-2.8%
O=C1c2ccccc2C(Nc2ccccc2)N1c1ccc(Cl)cn1 (stereo not given)	169.0*	6.2%	/	?	70.6*	2.9%
Cc1cnc(C(=O)Nc2ccc(F)cc2)cn1	98.6*	0.9%	183.6%	88.4%	52.9*	-36.0%
CCN1CCCC1CNC(=O)c1cc([N+](=O)[O-])c(N(C)C)cc1OC (stereo not given)	4.6	-0.1%	2.6%	4.15µM*	-2.7	26.5%
O=C(CC(=O)Nc1ccccn1)Nc1ccccn1	14.7	3.1%	144.2%	9.28µM*	18.0*	-11.8%
Oc1ccc(-c2ccccc2)cc1CN1CCCCCC1	2.2	1.9%	0.657µM*	?	-2.9	1.9%
COc1ccc(/C=C2/S/C(=N/S(=O)(=O)Cc3ccccc3)NC2=O)cc1OC	2.9	0.6%	?	11.7µM*	-2.8	15.0%
COc1ccccc1NS(=O)(=O)c1cc(NC(=O)c2sccc2C)ccc1N1CCCC1	50.3	0.6%	?	?	0.7	19.9%
COc1ccc2nc3cc(Cl)ccc3c(Nc3ccc(O)c(CN4CCN(C)CC4)c3)c2c1	/	/	/	/	/	-2.6%
SMILES	Shiga inhibitor	SARS PLpro yeast	Pf growth 48h	Pf growth 96h	CHX counter	NS1 function inh
CCc1ccc(S(=O)(=O)Nc2ccc(O)c3ccccc23)cc1	-3.1	-3.4%	9.28µM*	8.5%	-3.4	2.5%
Cc1c(N=C2NC(=O)/C(=C/c3ccc(O)cc3)S2)c(=O)n(-c2ccccc2)n1C	45.2	-6.3%	-9.0%	-19.1%	3.8	-4.7%
CC(C)OC(=O)CC(=O)CSc1nc2c(cc1C#N)CCCCCC2	17.0	-3.2%	-7.2%	/	14.7	11.9%
O=c1c2ccccc2nc(/C=C/c2ccccc2)n1CCc1ccccc1	-8.9	-4.6%	?	4.65µM*	-5.5	1.1%
S=c1[nH]nc(COc2ccccc2)n1/N=C/c1c(Cl)cccc1Cl	-9.7	2.1%	/	25.9%	-1.9	-2.7%
N=C1c2ccccc2CN1NC(=O)c1ccccc1	36.8	-5.1%	50.6%	98.3%	7.0	17.4%
Cc1ccc(CSc2cc(C)[nH]c(=O)n2)cc1	25.5*	-5.5%	12.1%	-18.5%	16.1	25.9%
CCN(CC)C(=O)c1oc2ccc(S(=O)(=O)N3CC(C)CC(C)C3)cc2c1C (stereo not given)	25.1	-4.7%	?	45.4%	2.3	6.8%
CCCCn1c(NCCO)nc2ccccc21	2.6	5.7%	6.1%	12.0%	-3.2	?
Cc1cc(C)c2c(CC(=O)Nc3nccs3)coc2c1	10.9	1.1%	39.4%	?	20.1*	-4.7%
COc1ccc(-c2cc(C(F)(F)F)n3nc(C(=O)NCc4ccco4)cc3n2)cc1OC	-11.7	4.3%	/	23.7%	-2.0	6.2%
CCOC(=O)c1csc(COc2ccccc2Cl)n1	52.5*	1.1%	36.6%	2.0%	32.5*	-7.5%
CN(Cc1nc(-c2ccc(Cl)cc2)no1)C(=O)c1ccco1	44.5	0.0%	32.3%	7.6%	12.2*	-4.8%
O=c1[nH]c2cc3c(cc2cc1CN(Cc1nnnn1CC1CCCO1)C1CCCC1)OCO3 (stereo not given)	-2.4	12.3%	31.8%	10.4µM*	16.4	-11.1%
CCCNC(=O)C1CN(C(=O)c2nn(Cc3ccccc3)c(=O)c3ccccc23)c2ccccc2O1 (stereo not given)	/	1.1%	10.4µM*	11.7µM*	/	/
COc1ccc(C(=O)NCCS(=O)(=O)N2CCc3ccccc3C2)cc1OC	/	-1.6%	17.6%	-25.4%	/	/
COc1ccc(NC(=O)Cc2c(C)n(C(=O)c3ccc(Cl)cc3)c3ccc(OC)cc23)cc1	28.1	-17.5%	?	3.29µM*	13.0	11.2%
C=C(C)n1c(=O)n(Cc2ccccc2C)c2ccccc21	37.6	?	0.0%[0.00184 µM]	-5.5%	7.3	-14.6%
O=C1C(=C2SCCCS2)CC/C1=C\c1ccc(F)cc1	78.6*	-11.7%	4.1%	79.6%	31.0*	-5.4%
O=C(CCc1ccccc1)Nc1nccs1	/	1.9%	29.6%	0.5%	20.3*	8.3%
